ChEMBL document CHEMBL1157539, “Thousands of chemical starting points for antimalarial lead identification” (Nature, 2010)

Legend:
Assay type in all cases: functional
Plasmodium falciparum [1] = experiment: GSK_TCMDC: Inhibition of Plasmodium falciparum 3D7 in whole red blood cells, using parasite LDH activity as an index of growth. Test compounds present at 2uM
Plasmodium falciparum [2] = experiment: GSK_TCMDC: Inhibition of Plasmodium falciparum Dd2 in whole red blood cells, using parasite LDH activity as an index of growth. Test compounds present at 2uM
HepG2 = experiment: GSK_TCMDC: Percent inhibition of human HepG2 cell line. Test compounds present at 10uM.

| Compound | Inhibition (Plasmodium falciparum [1]) [%] | Inhibition (Plasmodium falciparum [2]) [%] | Inhibition (HepG2) [%] |
| --- | --- | --- | --- |
| CCCCN(CCCC)CCCN(CCCN(CCCC)CCCC)c1cc(C)nc(Nc2ccc3cc(Br)ccc3c2)n1.Cl | 100 | 99 | 52 |
| CNc1ccc(CNCc2cccc(-c3ccc(-c4nc5ccccc5[nH]4)s3)c2)cc1.O=C(O)C(F)(F)F | 100 | 77 | 15 |
| CCC1(CC)NC(N)=NC(=N)N1OCc1ccc(Cl)c(Cl)c1.Cl | 94 | 49 | 49 |
| O=S(=O)(Nc1cccc(CCN2CCCCC2CCN2CCCC2)c1)c1ccc(Oc2ccccc2)cc1 (stereo not given) | 94 | 1 | 52 |
| Cl.Fc1cc(Cl)ccc1Nc1ccnc2cc(-c3ccc(CN4CCNCC4)o3)ccc12 | 100 | 99 | 16 |
| Cc1c(C)c2c(c(C)c1O)CC[C@](C)(C(=O)N1CCC(CCN3CCC(c4c[nH]c5ccccc45)CC3)CC1)O2 | 99 | 74 | 31 |
| O=C(/C=C/c1ccc(Cl)c(Cl)c1)NCCCCCN1CCCN(C(=O)Nc2cc(Cl)cc(Cl)c2)CC1 | 96 | 4 | 53 |
| COCCOc1ccc(C(F)(F)F)cc1NC(=O)Cc1c(F)cccc1Cl | 88 | 74 | 18 |
| O=C(/C=C/c1ccc(Cl)cc1)NCCCCCN1CCCC(C(=O)Nc2cccc(Cl)c2)C1 (stereo not given) | 96 | 4 | 21 |
| O=C(O)C(F)(F)F.c1cc(-c2ccc(CN3CCCCC3)cc2)cc(-c2nc3ccccc3[nH]2)c1 | 100 | 79 | 39 |
| FC(F)(F)c1ccc2[nH]c(-c3ccc(-c4cccc(CN5CCN(CCN6CCOCC6)CC5)c4)cc3)nc2c1.O=C(O)C(F)(F)F | 98 | 77 | 47 |
| OC(c1nnc(S)n1-c1ccccc1)C(O)c1nnc(S)n1-c1ccccc1 (stereo not given) | 92 | 89 | 18 |
| CC(C)N1CCN(CCCNc2c3ccccc3nc3ccccc23)CC1.Cl | 100 | 1 | 29 |
| Cc1cnc(NCCc2ccc(F)cc2)nc1NCCC(=O)Nc1ccccc1.O=C(O)C(F)(F)F | 89 | 17 | 3 |
| Cc1cc(NCCC(=O)Nc2ccccc2)nc(NCCOc2ccccc2)n1.O=C(O)C(F)(F)F | 100 | 9 | 5 |
| CCCC(C)NC(=O)[C@H](CC1CCCCC1)NC(=O)c1ccc(O)c(-c2ccc(OC)cc2)c1 (stereo not given in full) | 89 | 37 | 3 |
| CS(=O)(=O)O.FC(F)(F)COc1c(CNCCCCCCNCc2ccc3ccccc3c2OCC(F)(F)F)ccc2ccccc12 | 100 | 79 | 100 |
| C=C[C@]1(C)C[C@@H](OC(=O)NC(=O)CCCS(=O)(=O)c2nnc(C)s2)[C@]2(C)[C@H](C)CC[C@]3(CCC(=O)[C@H]32)[C@@H](C)[C@@H]1O | 94 | 97 | 0 |
| Cc1cccc(C)c1CNc1cccc(-c2nc(C)c(C)[nH]2)c1.Cl | 99 | 44 | 58 |
| Cc1ccccc1N1CCN(c2ncc(C(=O)NC3CC3)cc2Cl)CC1.O=C(O)C(F)(F)F | 91 | 96 | 23 |

| Compound | Inhibition (Plasmodium falciparum [1]) [%] | Inhibition (Plasmodium falciparum [2]) [%] | Inhibition (HepG2) [%] |
| --- | --- | --- | --- |
| CC(c1cccc(S(=O)(=O)NCc2cccc(C(F)(F)F)c2)c1)N1CCC(N2CCCCC2)CC1 (stereo not given) | 99 | 35 | 37 |
| CC(C)c1ccc(NC(=O)c2ccc(C(=O)NCC3CCN(CC4CCCCC4)CC3)cc2)cc1.O=C(O)C(F)(F)F | 92 | 18 | 26 |
| O=C(O)C(F)(F)F.c1ccc2[nH]c(-c3ccc(-c4ccc(CN5CCCCC5)cc4)cc3)nc2c1 | 99 | 100 | 27 |
| COc1cccc(CN2CCC3(CC2)CN(C(=O)Nc2ccc(Cl)c(Cl)c2)C3)c1 | 97 | 2 | 29 |
| Cc1ccccc1C1CCN(C2CCC(NC(=O)/C=C/c3ccc(Cl)cc3)CC2)CC1 (stereo not given) | 99 | 25 | 78 |
| CN(CCCNc1ccc(C(=O)Nc2ccc(C(F)(F)F)cc2)cc1[N+](=O)[O-])Cc1ccccc1 | 100 | 48 | 25 |
| C=CC[C@H](C[C@H](O)[C@H](Cc1ccccc1)NC(=O)c1nn(-c2ccccc2)nc1C)C(=O)NC1CCCCC1 | 94 | 3 | 6 |
| N#Cc1ccc(CN2CCC(Oc3ccc(NC(=O)c4ccco4)cc3Cl)CC2)cc1.O=C(O)C(F)(F)F | 95 | 96 | 7 |
| O=C(NC1CCC1)C1CCN(C(c2ccccc2)c2cc(F)cc(F)c2)CC1 (stereo not given) | 94 | 72 | 0 |
| CCN(CC)CCCNc1ncc2c(-c3ccc(NC(=O)Nc4cc(C(F)(F)F)ccc4F)c(F)c3)nn(C)c2n1.O=C(O)C(F)(F)F | 94 | 68 | 100 |
| COc1ccc(-c2ccc(NC(=O)c3cccc(C#N)c3)cc2)cc1CN(C)C.O=C(O)C(F)(F)F | 100 | 10 | 11 |
| O=C(Cc1ccc(Cl)cc1)Nc1cc(Cl)ccc1Cn1cnc(N2CCNCC2)cc1=O.O=C(O)C(F)(F)F | 97 | 2 | 9 |
| COc1ccc(-c2cc(C(F)(F)F)n3ncc(C(=O)Nc4cc(C)ccc4O)c3n2)cc1OC | 100 | 100 | 2 |
| Cl.FC(F)(F)c1cc(Nc2ncnc3ccc(Br)cc23)ccc1OCc1ccccc1 | 87 | 9 | 12 |
| Cc1ccc(NC(=O)c2ccc(Cl)cc2)cc1-c1ccc(C(=O)Nc2ccncc2)cc1 | 98 | 5 | 36 |
| Cc1ccc(Nc2nccc(NCC(O)c3cccc(F)c3)n2)cc1 (stereo not given) | 95 | 26 | 24 |
| Cc1cc(N/N=C/c2cccc([N+](=O)[O-])c2)c2ccc(C(F)(F)F)cc2n1 | 100 | 51 | 2 |
| CCCc1ccc(-c2csc(NC(=O)c3ccc([N+](=O)[O-])o3)n2)cc1 | 85 | 13 | 72 |
| COc1ccc2nccc([C@@H](O)CN3CCC(NCCOc4cccc(C(F)(F)F)c4)CC3)c2c1.O=C(O)C(=O)O | 100 | 74 | 16 |
| COc1ccc(NS(=O)(=O)c2cc(NC(=O)Cn3ccccc3=O)ccc2N2CCCCC2)cc1 | 92 | 83 | 20 |

| Compound | Inhibition (Plasmodium falciparum [1]) [%] | Inhibition (Plasmodium falciparum [2]) [%] | Inhibition (HepG2) [%] |
| --- | --- | --- | --- |
| O=C(Nc1ccc(-c2nc3ccccc3[nH]2)cc1)C1CCCN(CC2CC2)C1 (stereo not given) | 89 | 8 | 6 |
| O=C(N1CCN(c2ccc(C(F)(F)F)cc2[N+](=O)[O-])CC1)C(Cl)(Cl)Cl | 100 | 99 | 29 |
| COc1ccc(-c2cc(C(=O)N3CCc4ccccc43)c3ccccc3n2)cc1OC | 85 | 48 | 5 |
| O=C(O)C(F)(F)F.c1ccc2[nH]c(-c3ccc(-c4ccc(CNC5CC5)cc4)s3)nc2c1 | 91 | 19 | 25 |
| Cl.O=C(Nc1ccncc1)Nc1ccc2c(c1)CCN(C1CCC1)CC2 | 87 | 4 | 0 |
| O=C(/C=C/c1cccc(C(F)(F)F)c1)NCCCCCN1CCN(C(=O)Nc2ccc(Cl)c(Cl)c2)CC1.O=C(O)C(F)(F)F | 89 | 0 | 29 |
| COc1cc2c(cc1C(F)(F)F)N(C(=O)Nc1cc(Br)cc(-c3cccnc3)c1)CC2 | 96 | 34 | 8 |
| Cc1n[nH]c2cc(Nc3ccnc(Nc4cccc(CN5CCOCC5)c4)n3)ccc12 | 83 | 0 | 33 |
| Cc1ccccc1CNc1ccc2nc(N)nc(N)c2c1 | 100 | 90 | 59 |
| COc1cccc(CN2CCCC(OC(c3ccc(F)cc3)c3ccc(F)cc3)C2)c1O (stereo not given) | 95 | 95 | 8 |
| O=C(Nc1ccc([N+](=O)[O-])cc1O)Nc1ccccc1Oc1ccccc1 | 92 | 1 | 45 |
| O=C(c1cccc(-c2noc(C(F)(F)F)n2)c1)N1CCN(C(=O)c2ccc3cc[nH]c3c2)CC1 | 94 | 85 | 15 |
| CN(C)CCNCc1nc(-c2ccc3c(Nc4ccc(Oc5ccccc5)cc4)ccnc3c2)cs1 | 100 | 100 | 8 |
| Cc1ccc(-c2cnc(N)c3cc(-c4ccnc(N)n4)ccc23)cc1 | 99 | 94 | 41 |
| O=C(/C=C/c1ccc(Cl)c(Cl)c1)NCCCCCN1CCC(NC(=O)Nc2ccc(Cl)c(Cl)c2)CC1 | 100 | 1 | 23 |
| COc1cccc(-c2ccc(C(=O)NC3CCN(Cc4ccc(N(C)C)cc4)CC3)s2)c1.O=C(O)C(F)(F)F | 81 | 20 | 8 |
| COc1ccc(O)c(-c2sc(N=C(N)N)nc2-c2ccccc2)c1 | 100 | 96 | 2 |
| CCOc1ccc(NC(=O)c2cn3nc(-c4ccc(OCC)cc4)cc3nc2C2CCNCC2)cc1.Cl | 100 | 39 | 36 |
| Cc1cc(N[C@@H](CC(C)C)C(=O)NCCCOC(C)C)nc(NCCc2ccc(F)cc2)n1.O=C(O)C(F)(F)F | 87 | 19 | 5 |
| Cc1cc(C)cc(OCC(O)CN(CCN2CCOCC2)C(=O)Nc2ccc(Br)cc2)c1.O=C(O)C(F)(F)F (stereo not given) | 85 | 19 | 7 |
